# Laboratory results as given in PubChem BioAssay (NCI).
# About 83,000 compounds went through this panel and 20% of them were active in at least one assay; those are over-represented in the sample as a whole.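 Single-concentration screen, 48 h exposure, 96-well plates. Endpoint: percent growth. Below 10 = active.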 Active and inactive are the calls of the source.
# System: PC-3 prostate
# Experiment: NCI-60 one-dose screen, 48 h (100 = growth as untreated, 0 = no growth, -100 = all killed)
# Conditions: 10 µM unless noted
# Method: Growth inhibition of the PC-3 human tumor cell line is measured as a screen for anti-cancer activity. Cells are grown in 96 well plates and exposed to the test compound for 48 hours. Compounds are tested at a single concentration, which is 10^-5 M for most compounds. The reported endpoint is percent growth (GI% or GIPRCNT), where numbers from 0 - 100% represent growth inhibition, and numbers from -100% - 0 represent cell death. For example, a value of 40 represents 60% growth inhibition. A value of 0 means no net growth occurred over the course of the experiment. A value of -40 indicates 40% of cells at the beginning of the experiment died by the end of the experiment. A value of -100 means all cells are dead at the end of the experiment.
# NCI-60 Human Tumor Cell Lines Screen was performed using the standard one-dose NCI protocol, which is described in more detail at https://dtp.cancer.gov/discovery_development/nci-60/default.htm.
# Compounds with GIPRCNT values below 10 were considered active. Activity score was based on GIPRCNT using the following formula: […]
# Score is 0 for GIPRCNT values of 100 or above, 50 for GIPRCNT values of 0, and 100 for GIPRCNT values of -100.
row,Structure (SMILES),growth
1,O=C(CSc1nnc(-c2ccc(Cl)c(Cl)c2)n1-c1ccccc1)Nc1ccc(C(=O)/C=C/c2ccc(Cl)cc2)cc1,62.5% (inactive)
2,COc1cc(/C=C/C(=O)c2ccc(-n3cc(CN4CCN(c5cc6c(cc5F)c(=O)c(C(=O)O)cn6C5CC5)CC4)nn3)cc2)cc(OC)c1OC,84.7% (inactive)
3,CCCCC1=C(Br)C(=O)c2ncccc2C1=O,90% (inactive)
4,CCOc1cc(\C=N/N=C(N)/C(N)=N\N=C/c2ccc(O)c(OCC)c2)ccc1O,82.4% (inactive)
5,Fc1ccc(/C=C/c2cc(/C=C/c3ccc(F)cc3)n(-c3cc(F)cc(F)c3)n2)cc1,76.4% (inactive)
6,O=C(O)c1cc2ccccc2s1,96.4% (inactive)
7,CN(C)CCOc1nc2c3cc([N+](=O)[O-])ccc3nn2c2ccccc12,47.1% (inactive)
8,CCOC(=O)CSc1nc2sc3c(c2c(=O)n1-c1ccccc1)CCCCC3,109% (inactive)
9,O=C1C=CC2(O)OC(c3ccccc3)CC(=O)C2=C1O (stereo not given),79.7% (inactive)
10,COc1ccc(S(=O)(=O)NC2c3ccccc3CC2O)cc1OC (stereo not given),97.8% (inactive)
11,CC(C)=CCC[C@](C)(O)C1CC[C@]2(C)[C@@H]1CC[C@@H]1[C@@]3(C)CC/C(=N\OCCC#N)C(C)(C)[C@@H]3CC[C@]12C (stereo not given in full),62.3% (inactive)
12,O=C(/C=C\c1ccc(O)c(O)c1)c1ccccc1O,76.7% (inactive)
13,O=C1C2C(c3cccs3)C=C(c3ccc(Cl)cc3)N2C(=S)N1c1ccccc1 (stereo not given),85.7% (inactive)
14,COC(=O)[C@@H](Cc1c[nH]c2ccccc12)NC[C@@H](O)CN1C(=O)/C(=C\c2cc(OC)c(OC)c(OC)c2)c2ccccc21,46.2% (inactive)
15,O=C1C(c2c(O)[nH]c3ncccc23)=Nc2ccccc21,73% (inactive)
16,COc1ccc(NC(=O)c2sc3nc(C)c(C(=O)c4ccccc4)cc3c2N)cc1,97% (inactive)
17,COc1cc(OCc2cccc(-c3ccccc3)c2C)cc(OC)c1CN1CCCCC1C(=O)NCCOCCOCCN (stereo not given),74.6% (inactive)
18,Nc1ncc(-c2ccc3ncnc(N4CCc5cc(F)c(Cl)cc54)c3c2)cc1C=O,20.1% (inactive)
19,C[C@H]1c2ccccc2CN1CCCOc1cc2c(cc1OCC1CC1)C1(CCCC1)C(N)=N2,44.6% (inactive)
20,Oc1c(Cl)cc(Cl)c2ccc(CN3CCNCC3)nc12,40.3% (inactive)

row,Structure (SMILES),growth
1,CCCCCCCCCCCCCCCCCCOc1ccccc1CC(=O)OCC[N+]1(C)CCCCC1,3.03% (active)
2,Cc1ccc(-c2nc(C#N)c(S(=O)(=O)n3nc(C)cc3N)o2)cc1,85% (inactive)
3,CS(=O)(=O)Nc1cc(-c2ccc3ncnc(Nc4cccc(Cl)c4)c3c2)cnc1Cl,-2.27% (active)
4,O=C(COc1ccc(/C=C2\Oc3ccccc3C2=O)cc1)Nc1nccs1,78.7% (inactive)
5,CC(=O)c1ccc(Nc2nccc(-c3ccc(Cl)cc3)n2)cc1,89.6% (inactive)
6,COc1cc(C(=O)c2c(-c3ccccc3)oc3ccccc23)cc(OC)c1O,43.9% (inactive)
7,CCN(CC)c1ccc(/C=N/NC(=O)c2ccccc2Nc2ccnc(C(F)(F)F)c2)c(O)c1,36% (inactive)
8,c1ccc2c(-c3cnn4cc(-c5ccc(N6CCNCC6)cc5)cnc34)ccnc2c1,-12% (active)
9,CC1=NC(=S)NC(c2ccccc2)/C1=C1/CC(c2ccccc2O)NN1 (stereo not given),95% (inactive)
10,CCN1CCN(C(=O)[C@]23CC[C@@H](C)[C@H](C)[C@@H]2C2=CC[C@@H]4[C@@]5(C)C/C(=C/c6ccncc6)C(=O)C(C)(C)[C@@H]5CC[C@@]4(C)[C@]2(C)CC3)CC1,19.3% (inactive)
11,CCN1CCN(c2nc(NNC(=O)c3ccc(OC)cc3)nc(N3CCN(C(c4ccccc4)c4ccccc4)CC3)n2)CC1,30.2% (inactive)
12,COC(=O)c1nc(-c2ccccc2)oc1S(=O)(=O)N1CCN(c2ccc(OC)cc2)CC1,63.9% (inactive)
13,O=C1c2ccccc2-c2c1c1ccncc1c(=O)n2CCCn1ccnc1,38% (inactive)
14,[2H]C([2H])([2H])Oc1ccc(/C=C/C(=O)/C=C(/C=C/c2ccc(OC([2H])([2H])[2H])c(OC([2H])([2H])[2H])c2OC([2H])([2H])[2H])OB(F)F)c(OC([2H])([2H])[2H])c1OC([2H])([2H])[2H],67.6% (inactive)
15,COc1cccc(NC(=O)c2sc3nc(C)c(C(=O)c4ccccc4)cc3c2N)c1,89.9% (inactive)
16,COc1cccc(C2C(C#N)=C(N)Oc3c2ccc2ccccc32)c1 (stereo not given),21.5% (inactive)
17,O=C(O)/C=C\C(=O)Nc1ccc2c(c1)Cc1cc(F)ccc1-2,97.3% (inactive)
18,C/C(=N\NC(=O)c1ccc(C(C)(C)C)cc1)c1ccc(O)cc1O,33.8% (inactive)
19,C=CC(=O)Nc1ccc2ncnc(Nc3cccc(NS(=O)(=O)CCC)c3Cl)c2c1,68% (inactive)
20,CN(C)C(=O)OCc1ccc2c(Cl)cc(Cl)c(O)c2n1,46.4% (inactive)
